For some of these results: Measured potencies and affinities stand elsewhere.
Key:
Set-up in all cases: scale not given: direction of the effect not stated beside the values
[1] = biological target: Protein translocase subunit SecA (Escherichia coli (strain K12)) (UniProt P10408); test: Assay to Identify E. coli SecA ATPase Inhibitors; assay type: functional; details: 30 µM
[2] = biological target: T1, Ubiquitin-activating enzyme e1, putative (Leishmania donovani (strain BPK282A1)) (UniProt E9BSI1); test: Leishmania donovani Ubiquitin Activating Enzyme (LdE1); assay type: functional; details: 30 µM
T1 sequence (whole entry): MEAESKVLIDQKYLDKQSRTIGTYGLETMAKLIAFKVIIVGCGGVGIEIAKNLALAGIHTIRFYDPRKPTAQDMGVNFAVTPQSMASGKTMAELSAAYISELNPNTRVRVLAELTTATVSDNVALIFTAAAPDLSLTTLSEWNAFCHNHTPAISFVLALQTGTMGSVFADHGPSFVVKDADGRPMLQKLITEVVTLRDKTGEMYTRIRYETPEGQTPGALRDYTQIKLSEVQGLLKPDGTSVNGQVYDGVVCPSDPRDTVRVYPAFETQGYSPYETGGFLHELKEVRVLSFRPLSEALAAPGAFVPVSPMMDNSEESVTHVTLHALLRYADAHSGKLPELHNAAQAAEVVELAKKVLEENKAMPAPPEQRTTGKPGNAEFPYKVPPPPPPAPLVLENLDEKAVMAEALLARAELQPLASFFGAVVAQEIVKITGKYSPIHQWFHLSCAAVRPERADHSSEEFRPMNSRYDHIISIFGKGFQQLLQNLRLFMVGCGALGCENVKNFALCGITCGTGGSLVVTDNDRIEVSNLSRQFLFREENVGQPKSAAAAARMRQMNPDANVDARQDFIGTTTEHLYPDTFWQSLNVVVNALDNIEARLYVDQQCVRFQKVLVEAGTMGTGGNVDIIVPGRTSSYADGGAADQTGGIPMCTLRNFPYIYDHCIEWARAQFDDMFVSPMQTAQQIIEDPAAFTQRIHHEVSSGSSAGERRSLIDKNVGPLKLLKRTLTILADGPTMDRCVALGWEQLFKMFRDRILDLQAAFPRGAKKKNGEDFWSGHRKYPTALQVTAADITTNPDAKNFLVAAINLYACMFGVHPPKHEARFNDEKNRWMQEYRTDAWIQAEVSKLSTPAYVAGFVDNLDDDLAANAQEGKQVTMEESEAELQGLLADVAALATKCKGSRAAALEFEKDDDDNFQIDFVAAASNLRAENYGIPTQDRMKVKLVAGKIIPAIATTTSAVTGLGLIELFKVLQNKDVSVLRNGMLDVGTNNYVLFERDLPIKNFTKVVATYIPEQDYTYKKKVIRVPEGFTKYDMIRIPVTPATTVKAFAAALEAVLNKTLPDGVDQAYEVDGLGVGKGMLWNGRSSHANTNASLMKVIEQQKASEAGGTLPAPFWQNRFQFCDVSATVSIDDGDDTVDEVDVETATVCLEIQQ

[3] = biological target: AMP-activated protein kinase, AMPK (Homo sapiens) (UniProt P54646+O43741+P54619+Q9UGJ0+Q9Y478+Q13131+Q9UGI9); test: AMP-dependent Kinase enzyme assay. An in vitro enzyme assay that detects ADP turnover that is directly proportional to AMPK activity. This uses naive AMPK that is activated during the assay with MK-8722; assay type: functional; details: 30 µM
[4] = biological target: Sialic acid-binding Ig-like lectin 9 (Homo sapiens) (UniProt Q9Y336); test: Hs-Siglec9 ALPHAscreen SOP 20170721; details: 10 µM
Trypanosoma cruzi = test: Trypanosoma cruzi phosphomannomutase and mannose-1-phosphate guanylyltransferase assay; assay type: functional; details: 10 µM
[5] = biological target: T2, Arginase-2, mitochondrial (Homo sapiens) (UniProt P78540); test: in vitro enzyme assay to detect the production of urea directly proportional to the activity of Arginase II; assay type: functional; details: 33.3 µM; also: in the data most compounds retested in dose-response had high values
T2 sequence (whole entry): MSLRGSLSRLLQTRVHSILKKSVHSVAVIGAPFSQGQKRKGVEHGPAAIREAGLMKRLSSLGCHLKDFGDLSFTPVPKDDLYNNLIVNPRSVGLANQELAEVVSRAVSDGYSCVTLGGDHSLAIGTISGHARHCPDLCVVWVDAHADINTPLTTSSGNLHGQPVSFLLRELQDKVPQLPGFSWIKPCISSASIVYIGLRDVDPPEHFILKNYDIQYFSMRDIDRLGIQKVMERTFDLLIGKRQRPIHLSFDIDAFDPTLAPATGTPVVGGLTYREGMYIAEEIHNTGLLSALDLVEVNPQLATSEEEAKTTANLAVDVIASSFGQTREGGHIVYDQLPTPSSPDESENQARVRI

[6] = biological target: T3, Proteasome subunit beta (Trypanosoma cruzi) (UniProt O96673); test: Trypanosoma cruzi proteasome chymotrypsin-like activity (TcProtChymo) assay.; also: in the data most compounds retested in dose-response had high values; assay type: functional; details: 9.37 µM
T3 sequence (whole entry): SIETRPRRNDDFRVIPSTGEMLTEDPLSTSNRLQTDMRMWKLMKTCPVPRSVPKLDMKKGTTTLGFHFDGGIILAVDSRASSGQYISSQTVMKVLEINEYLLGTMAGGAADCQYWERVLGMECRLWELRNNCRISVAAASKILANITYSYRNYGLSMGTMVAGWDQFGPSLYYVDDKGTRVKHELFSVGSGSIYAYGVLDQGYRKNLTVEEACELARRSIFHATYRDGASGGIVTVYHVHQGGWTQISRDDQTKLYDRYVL

Homo sapiens = species: Homo sapiens; test: To identify inhibition of the IFN signalling (Jak-Stat) pathway via expression of an eGFP reporter gene under the control of an IFN-stimulated response element (ISRE) containing MxA promoter.; assay type: functional; details: 30 µM
[7] = biological target: T4, Tyrosyl-tRNA synthetase, putative (Trypanosoma cruzi (strain CL Brener)) (UniProt Q4DSP6); test: Trypanosoma cruzi tyrosyl tRNA synthetase (TcYRS) _High Tyrosine SOP; assay type: functional; details: 30 µM; also: in the data most compounds retested in dose-response had high values
T4 sequence (whole entry): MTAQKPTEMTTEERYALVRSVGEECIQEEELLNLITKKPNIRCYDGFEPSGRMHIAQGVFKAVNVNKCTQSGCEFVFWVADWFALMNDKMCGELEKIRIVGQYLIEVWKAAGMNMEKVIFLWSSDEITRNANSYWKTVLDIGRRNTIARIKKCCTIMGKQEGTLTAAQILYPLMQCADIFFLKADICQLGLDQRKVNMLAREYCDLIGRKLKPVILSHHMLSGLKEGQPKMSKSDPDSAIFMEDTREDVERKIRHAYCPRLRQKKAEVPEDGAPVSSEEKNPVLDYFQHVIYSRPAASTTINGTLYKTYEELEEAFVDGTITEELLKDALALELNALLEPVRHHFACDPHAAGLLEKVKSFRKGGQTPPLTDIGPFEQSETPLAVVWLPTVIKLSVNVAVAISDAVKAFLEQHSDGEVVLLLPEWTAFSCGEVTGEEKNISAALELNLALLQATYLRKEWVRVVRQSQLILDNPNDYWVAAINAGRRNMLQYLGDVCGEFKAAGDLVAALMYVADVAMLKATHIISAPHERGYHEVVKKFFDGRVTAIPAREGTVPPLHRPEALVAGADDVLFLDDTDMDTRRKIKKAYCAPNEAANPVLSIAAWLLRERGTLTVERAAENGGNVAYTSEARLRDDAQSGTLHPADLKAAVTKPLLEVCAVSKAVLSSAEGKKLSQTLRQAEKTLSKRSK

[8] = biological target: T4, Tyrosyl-tRNA synthetase, putative (Trypanosoma cruzi (strain CL Brener)); test: Trypanosoma cruzi tyrosyl tRNA synthetase (TcYRS) SOP; assay type: functional; details: 30 µM
[9] = biological target: Chromo domain-containing protein 1 (Saccharomyces cerevisiae (strain ATCC 204508 / S288c) (Baker's yeast)) (UniProt P32657); test: ScCHD-1 Enzyme Inhibition Assay; assay type: functional; details: 30 µM; also: in the data most compounds retested in dose-response had high values
Chromo domain-containing protein 1 (Saccharomyces cerevisiae (strain ATCC 204508 / S288c) (Baker's yeast)), sequence (P32657 whole entry, the tested form may be a part): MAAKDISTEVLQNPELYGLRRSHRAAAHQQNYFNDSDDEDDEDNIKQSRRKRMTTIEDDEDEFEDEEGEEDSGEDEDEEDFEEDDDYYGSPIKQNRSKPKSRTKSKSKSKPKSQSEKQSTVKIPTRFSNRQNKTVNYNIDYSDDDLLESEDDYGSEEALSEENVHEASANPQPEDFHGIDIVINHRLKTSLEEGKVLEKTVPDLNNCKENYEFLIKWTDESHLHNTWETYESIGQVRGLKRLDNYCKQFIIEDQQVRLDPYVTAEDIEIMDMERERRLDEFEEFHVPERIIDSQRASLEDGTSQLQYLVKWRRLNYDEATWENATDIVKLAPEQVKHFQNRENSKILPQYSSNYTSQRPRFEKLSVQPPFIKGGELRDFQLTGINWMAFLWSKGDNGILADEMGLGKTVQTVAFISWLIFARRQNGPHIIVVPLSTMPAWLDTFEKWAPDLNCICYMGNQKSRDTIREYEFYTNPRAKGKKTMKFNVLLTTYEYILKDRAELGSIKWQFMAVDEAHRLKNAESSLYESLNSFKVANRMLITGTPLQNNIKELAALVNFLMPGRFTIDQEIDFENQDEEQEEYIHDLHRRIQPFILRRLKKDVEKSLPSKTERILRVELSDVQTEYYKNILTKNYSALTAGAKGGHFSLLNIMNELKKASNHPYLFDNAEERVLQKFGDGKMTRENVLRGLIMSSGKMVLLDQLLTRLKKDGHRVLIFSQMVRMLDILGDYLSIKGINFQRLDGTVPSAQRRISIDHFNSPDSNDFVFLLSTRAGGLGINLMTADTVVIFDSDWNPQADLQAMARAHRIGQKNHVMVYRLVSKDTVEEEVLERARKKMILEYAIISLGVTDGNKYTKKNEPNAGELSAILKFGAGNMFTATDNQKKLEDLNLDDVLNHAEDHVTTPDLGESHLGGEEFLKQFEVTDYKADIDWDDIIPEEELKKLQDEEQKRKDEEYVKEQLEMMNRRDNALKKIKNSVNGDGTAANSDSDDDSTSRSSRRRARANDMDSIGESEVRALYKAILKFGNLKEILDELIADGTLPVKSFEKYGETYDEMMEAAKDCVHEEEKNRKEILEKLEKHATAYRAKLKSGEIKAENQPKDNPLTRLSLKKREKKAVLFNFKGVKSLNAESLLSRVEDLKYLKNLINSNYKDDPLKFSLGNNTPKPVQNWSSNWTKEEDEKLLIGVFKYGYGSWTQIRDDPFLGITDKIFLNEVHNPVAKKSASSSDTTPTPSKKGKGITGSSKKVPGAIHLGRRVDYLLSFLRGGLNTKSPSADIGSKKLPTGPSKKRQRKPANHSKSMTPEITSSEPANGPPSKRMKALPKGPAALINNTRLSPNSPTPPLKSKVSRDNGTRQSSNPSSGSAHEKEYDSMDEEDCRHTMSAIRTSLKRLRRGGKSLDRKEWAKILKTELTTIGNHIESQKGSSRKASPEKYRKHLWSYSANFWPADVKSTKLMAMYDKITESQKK

Protein translocase subunit SecA (Escherichia coli (strain K12)), sequence (P10408 whole entry): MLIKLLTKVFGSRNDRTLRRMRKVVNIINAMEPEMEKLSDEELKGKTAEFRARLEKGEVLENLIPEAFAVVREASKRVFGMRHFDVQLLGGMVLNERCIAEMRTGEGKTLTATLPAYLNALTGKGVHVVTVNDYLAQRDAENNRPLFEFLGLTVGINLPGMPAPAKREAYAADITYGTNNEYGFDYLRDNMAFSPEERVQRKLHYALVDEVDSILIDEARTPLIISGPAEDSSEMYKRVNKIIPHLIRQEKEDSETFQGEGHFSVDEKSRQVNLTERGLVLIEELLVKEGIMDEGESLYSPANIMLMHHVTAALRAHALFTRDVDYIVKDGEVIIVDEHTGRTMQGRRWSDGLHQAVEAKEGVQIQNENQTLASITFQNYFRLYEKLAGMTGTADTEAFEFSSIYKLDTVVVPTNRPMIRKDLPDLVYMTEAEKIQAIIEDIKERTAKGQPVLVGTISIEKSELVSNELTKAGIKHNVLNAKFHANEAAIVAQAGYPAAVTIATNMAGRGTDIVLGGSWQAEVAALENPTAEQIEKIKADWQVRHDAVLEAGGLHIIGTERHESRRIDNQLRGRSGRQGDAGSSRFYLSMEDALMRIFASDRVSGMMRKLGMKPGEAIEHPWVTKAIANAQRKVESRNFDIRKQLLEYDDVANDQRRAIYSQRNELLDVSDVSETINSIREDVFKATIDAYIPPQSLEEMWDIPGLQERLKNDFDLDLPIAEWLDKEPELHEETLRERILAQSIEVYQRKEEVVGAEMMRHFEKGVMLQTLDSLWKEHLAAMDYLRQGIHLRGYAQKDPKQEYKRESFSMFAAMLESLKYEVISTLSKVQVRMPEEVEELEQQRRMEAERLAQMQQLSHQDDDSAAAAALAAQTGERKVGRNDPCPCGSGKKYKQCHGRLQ
Sialic acid-binding Ig-like lectin 9 (Homo sapiens), sequence (Q9Y336 whole entry): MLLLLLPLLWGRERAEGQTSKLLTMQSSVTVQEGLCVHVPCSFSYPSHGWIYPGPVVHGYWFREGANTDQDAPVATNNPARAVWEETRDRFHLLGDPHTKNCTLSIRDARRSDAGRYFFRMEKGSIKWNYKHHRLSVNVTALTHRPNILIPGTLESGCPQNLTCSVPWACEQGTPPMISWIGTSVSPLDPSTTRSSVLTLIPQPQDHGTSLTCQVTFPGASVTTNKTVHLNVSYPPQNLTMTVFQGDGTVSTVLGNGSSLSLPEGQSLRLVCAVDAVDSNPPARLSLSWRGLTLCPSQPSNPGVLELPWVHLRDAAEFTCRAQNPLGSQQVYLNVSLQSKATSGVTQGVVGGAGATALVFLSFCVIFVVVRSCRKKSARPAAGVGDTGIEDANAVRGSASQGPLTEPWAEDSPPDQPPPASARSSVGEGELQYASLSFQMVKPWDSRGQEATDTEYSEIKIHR

CC(C)S(=O)(=O)c1nnc(CCNC(=O)OC(C)(C)C)o1
Percent Effect [1]: -7.35%
Percent Effect [2]: 4%
Percent Effect [3]: 2.34%
Percent Effect [4]: -6.84%
Percent Effect (Trypanosoma cruzi): -5.3%
Percent Effect [5]: -9.33%
Percent Effect [6]: 14.1%
Percent Effect (Homo sapiens): 17.5%
Percent Effect [7]: 3.17%
Percent Effect [8]: 2.56%
Percent Effect [9]: -8.11%

COc1ccc(C(=O)N2CCCCC2c2nc(C)cs2)nn1 (stereo unspecified)
Percent Effect [1]: -4.04%
Percent Effect [2]: 2.6%
Percent Effect [3]: -3.01%
Percent Effect [4]: 4.77%
Percent Effect (Trypanosoma cruzi): 10.3%
Percent Effect [5]: 3.2%
Percent Effect [6]: -4.39%
Percent Effect (Homo sapiens): 7.94%
Percent Effect [7]: 5.83%
Percent Effect [8]: 14.6%
Percent Effect [9]: 69.5%

COc1ccc(CN2CCn3c(CNS(C)(=O)=O)nnc3C2)cc1
Percent Effect [1]: -9.41%
Percent Effect [2]: 5.41%
Percent Effect [3]: -37.8%
Percent Effect [4]: -5.71%
Percent Effect (Trypanosoma cruzi): -16.5%
Percent Effect [5]: -3.5%
Percent Effect [6]: 2.77%
Percent Effect (Homo sapiens): 14.7%
Percent Effect [7]: 0%
Percent Effect [8]: 5.13%
Percent Effect [9]: 1%

CC1CCN(CCNC(=O)c2ccccc2N2CCOCC2)CC1
Percent Effect [1]: 0.622%
Percent Effect [2]: 11%
Percent Effect [3]: -2.96%
Percent Effect [4]: 1.48%
Percent Effect (Trypanosoma cruzi): -1.98%
Percent Effect [5]: -2.79%
Percent Effect [6]: 24.1%
Percent Effect (Homo sapiens): 5.31%
Percent Effect [7]: 13.5%
Percent Effect [8]: 16.1%
Percent Effect [9]: -2.45%

CCOc1ccc(Cl)c(C(=O)N2CCN(CCO)CC2)n1
Percent Effect [1]: -5.67%
Percent Effect [2]: 10.4%
Percent Effect [3]: -0.195%
Percent Effect [4]: 9%
Percent Effect (Trypanosoma cruzi): -3%
Percent Effect [5]: 0.356%
Percent Effect [6]: 4.05%
Percent Effect (Homo sapiens): 5.42%
Percent Effect [7]: 4.85%
Percent Effect [8]: 9.76%
Percent Effect [9]: -4.45%

COc1ccc(CN(C)C(=O)CCC(=O)c2cccs2)c(OC)c1OC
Percent Effect [1]: -2.26%
Percent Effect [2]: -2.74%
Percent Effect [3]: -1.79%
Percent Effect [4]: 9.32%
Percent Effect (Trypanosoma cruzi): 2.78%
Percent Effect [5]: -6.39%
Percent Effect [6]: 10.7%
Percent Effect (Homo sapiens): 18.4%
Percent Effect [7]: 9.38%
Percent Effect [8]: 21%
Percent Effect [9]: 2.3%

CCc1noc(C(C)N2CCC(NC(=O)c3ccc(C)s3)CC2)n1 (stereo unspecified)
Percent Effect [1]: -3.18%
Percent Effect [2]: 7.79%
Percent Effect [3]: 2.15%
Percent Effect [4]: 19.9%
Percent Effect (Trypanosoma cruzi): 2.65%
Percent Effect [5]: 2.76%
Percent Effect [6]: 12.3%
Percent Effect (Homo sapiens): 17.6%
Percent Effect [7]: 4.3%
Percent Effect [8]: 11.1%
Percent Effect [9]: -0.98%

Cc1ccccc1-c1cc(NC(=O)CC(C)C)n(CCO)n1
Percent Effect [1]: -2.35%
Percent Effect [2]: 2.63%
Percent Effect [3]: -11.8%
Percent Effect [4]: 0.669%
Percent Effect (Trypanosoma cruzi): -6.33%
Percent Effect [5]: 2.37%
Percent Effect [6]: 5.46%
Percent Effect (Homo sapiens): 0.574%
Percent Effect [7]: 3.19%
Percent Effect [8]: 5.2%
Percent Effect [9]: -3.67%

COc1ccccc1C(=O)N1Cc2cc(C)ccc2OCC1CN(C)C (stereo unspecified)
Percent Effect [1]: -0.165%
Percent Effect [2]: 6.76%
Percent Effect [3]: 11.3%
Percent Effect [4]: -7.4%
Percent Effect (Trypanosoma cruzi): -7.91%
Percent Effect [5]: -1.62%
Percent Effect [6]: 14.5%
Percent Effect (Homo sapiens): 14.6%
Percent Effect [7]: 2.15%
Percent Effect [8]: 3.9%
Percent Effect [9]: -11.2%

CCN(CC)CCNC(=O)c1cnc(C(C)(C)C)s1
Percent Effect [1]: -3.73%
Percent Effect [2]: 0%
Percent Effect [3]: 2.58%
Percent Effect [4]: -11.2%
Percent Effect (Trypanosoma cruzi): -3.64%
Percent Effect [5]: 2.88%
Percent Effect [6]: 8.21%
Percent Effect (Homo sapiens): 0.408%
Percent Effect [7]: 0.493%
Percent Effect [8]: -6.17%
Percent Effect [9]: -0.603%

O=C(CCc1cc(O)no1)N1CCCC(COc2ccc(F)cc2)C1 (stereo unspecified)
Percent Effect [1]: -4.75%
Percent Effect [2]: 20.8%
Percent Effect [3]: -16.4%
Percent Effect [4]: 26.7%
Percent Effect (Trypanosoma cruzi): 3.6%
Percent Effect [5]: 0.442%
Percent Effect [6]: 14%
Percent Effect (Homo sapiens): -9.73%
Percent Effect [7]: 5.26%
Percent Effect [8]: 10.3%
Percent Effect [9]: -11.2%

— ChEMBL document CHEMBL3988442, “University of Dundee, Small-Polar-MMV Screening Library” (2021)
